Screens from PubChem BioAssay.
FMDV inh – antivirals against foot and mouth disease virus; 410,000 compounds, 1.2% hits; AID 1159524; Potency, µM (titrated, usually from 57.9 µM), actives largely listed as inhibitors; FMDV antiviral cell-based qHTS; calls by dose curve; tested in HEK293T cells; note: read-out not given here; nearly all actives have a fitted effect of over 45% in size
MARV entry inh – inhibitors of Marburg virus binding or cell entry; Marburg virus pseudotyped entry inhibition, cell reporter; Potency, µM (highest dose often 37.8 µM), hits mostly inhibitors; 300,000 compounds, 1.8% hits; AID 540276; calls by dose curve; tested in HEK293 cells
HCV inhibitor – inhibitors of hepatitis C virus infection | Huh7.5.1 HCVcc-Cre infection, luciferase reporter, 44 h | Potency, µM (titrated, usually from 41.8 µM), most hits filed as inhibitors | 340,000 compounds, 3.4% hits; active = well fitted inhibition curve with a large enough effect; inconclusive = small, poorly fitted or top-dose-only effect, or another doubt; inactive = no such curve, though single readings can be large or run the other way
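Cells seeded at 1,000/well and cultured 4 h, then compounds added followed by HCVcc-Cre virus (~0.5 moi). After 44 h further culture, luciferase substrate was added, plates held 15 min at room temperature, and luminescence read for 15 sec.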
SARS PLpro yeast-1 – SARS-CoV PLP inhibition in yeast | S. cerevisiae expressing SARS-CoV PLpro, growth rescue | Potency, µM (titrated, usually from 32.9 µM), most hits filed as activators | 330,000 compounds, 0.19% hits | AID 485353; calls by dose curve; note: nearly all actives have a fitted effect of over 55% in size
HCMV inh – human cytomegalovirus inhibition. AID 1259415. 410,000 compounds, 4.5% hits. activity change, negative = inhibition, % at 57.5 µM. HFF cells, HCMV-luciferase reporter, 72 h; hits give low values; in the data active = activity change below about -60%; inconclusive = no clear call, values can overlap the other calls; inactive = above about -39%
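Two-dose cell screen: HFF monolayers treated with compounds and infected with luciferase-expressing HCMV at 1 PFU/cell, 72 h at 37C, then lysed for luciferase measurement.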
LASV entry inh – Lassa virus entry inhibition. 300,000 compounds, 1.2% hits. Potency, µM (titrated, usually from 37.9 µM), actives largely listed as inhibitors. Lassa virus pseudotype entry inhibition, cell reporter; calls by dose curve; tested in HEK293 cells; note: nearly all actives have a fitted effect of over 50% in size
SARS PLpro yeast-2 – Rescues yeast growth by inhibiting SARS-CoV PLpro. shares compounds with SARS PLpro yeast-1. yeast expressing SARS-CoV PLpro, growth phenotype rescue. calls only. 1,000 compounds, 19% hits. AID 652038; call rule not given here
Each line names hits and unclear results; the compound was inactive in the other large screens (follow-up assays come after a bar, where shown). Compounds with a hit are over-represented: about 8% of the library has one in this group of screens.

CCC(C)C(=O)O[C@@H]1[C@H](OC(C)=O)c2c(ccc3ccc(=O)oc23)OC1(C)C (some centres undefined)	none (no result: FMDV inh, MARV entry inh, HCV inhibitor, SARS PLpro yeast-1, LASV entry inh)
Cc1ccccc1NC(=S)N(C)Cc1cccs1	none
Cc1ccc(N(Cc2cccs2)C(=O)c2ccccc2)cc1	none (no result: HCV inhibitor, SARS PLpro yeast-1)
CC(CNC(=O)Cn1cnc2c(NCc3ccccc3)ncnc21)c1ccccc1 (centres undefined)	SARS PLpro yeast-1 14.1µM (no result: MARV entry inh, LASV entry inh) | SARS PLpro yeast-2 active
Cc1ccc(C(=O)NC2CC3CCCC(C2)N3Cc2ccccc2)cc1 (centres undefined)	none
COc1cc(OC)cc(C(=O)NC(=S)NNC(=O)c2cnccn2)c1	MARV entry inh inconclusive, HCV inhibitor inconclusive, HCMV inh -88.8, LASV entry inh inconclusive (no result: SARS PLpro yeast-1) | SARS PLpro yeast-2 inactive
C(=C\c1ccccc1)/CNn1cnnc1	SARS PLpro yeast-1 inconclusive | SARS PLpro yeast-2 inactive
Cc1ccccc1C(=O)NC1CC2CCCC(C1)N2C(=O)Nc1ccccc1 (centres undefined)	none
COc1ccccc1CNC(=O)CSc1ccc(Br)cc1	MARV entry inh inconclusive, HCMV inh inconclusive
CCOc1ccc(S(=O)(=O)N(CC)CC(=O)NCc2ccncc2)cc1C	none
COCCn1c(=O)[nH]c2cc(C(=O)N3CCN(Cc4ccc5c(c4)OCO5)CC3)ccc2c1=O	HCMV inh inconclusive (no result: SARS PLpro yeast-1)
O=Cc1c(Sc2ccccc2)nc2ccccn2c1=O	FMDV inh inconclusive, MARV entry inh inconclusive, SARS PLpro yeast-1 inconclusive, LASV entry inh inconclusive | SARS PLpro yeast-2 inactive
O=[N+]([O-])c1ccc(/C=N/N2CCN(c3ccncc3S(=O)(=O)N3CCCCC3)CC2)cc1	SARS PLpro yeast-1 3.16µM | SARS PLpro yeast-2 inactive
CCCCCC(=O)N/N=C(\C)c1ccc(N2CCCCC2)cc1	MARV entry inh inconclusive, SARS PLpro yeast-1 14.1µM | SARS PLpro yeast-2 inactive
COc1ccc(-n2c(=S)[nH]c3cc(C(=O)Nc4ccccc4OC)ccc3c2=O)cc1	none (no result: FMDV inh)
CN(C)c1cccc(C(=O)N/N=C/c2ccsc2)c1	MARV entry inh inconclusive, SARS PLpro yeast-1 20µM, LASV entry inh inconclusive | SARS PLpro yeast-2 inactive
CCCN1C(=O)SC(CC(=O)Nc2ccccc2C)C1=O (centres undefined)	SARS PLpro yeast-1 inconclusive, HCMV inh inconclusive | SARS PLpro yeast-2 inactive
CC(=O)CSc1nc(-c2ccccc2)[nH]c1S(=O)(=O)c1ccc(C)cc1	LASV entry inh inconclusive (no result: HCV inhibitor, SARS PLpro yeast-1)
Cn1cccc1/C=N/NC(N)=S	SARS PLpro yeast-1 10µM | SARS PLpro yeast-2 active
CCCCC(=O)N[C@H]1CC[C@@]23CCCN2C(=O)CCC[C@H]3[C@H]1Cc1ccccc1	none (no result: FMDV inh, MARV entry inh, HCV inhibitor, SARS PLpro yeast-1, LASV entry inh)
CC(=O)NC(c1ccco1)c1ccc2cccnc2c1O (centres undefined)	MARV entry inh inconclusive, HCV inhibitor 7.94µM, SARS PLpro yeast-1 inconclusive, LASV entry inh inconclusive (no result: HCMV inh) | SARS PLpro yeast-2 active
Cc1cc(/C=C(\C#N)C(=O)NC2CCCCCC2)c(C)[nH]1	MARV entry inh inconclusive, SARS PLpro yeast-1 12.6µM | SARS PLpro yeast-2 inactive
COc1ccc(C(=O)N[C@H](C(=O)OCn2nnc3ccccc3c2=O)C(C)C)cc1	none
Cc1cc(C)cc(N2C(=O)N(Cc3cc(=O)n4ccccc4n3)c3ccccc3S2(=O)=O)c1	LASV entry inh inconclusive (no result: MARV entry inh, HCV inhibitor, SARS PLpro yeast-1)
Cc1ccc(CN2C(=O)C(O)(c3c(C)[nH]c4ccccc34)c3ccccc32)cc1 (centres undefined)	LASV entry inh inconclusive (no result: HCV inhibitor, SARS PLpro yeast-1)
O=C(N/N=C/c1ccc(-n2ccnc2)cc1)c1cccs1	MARV entry inh inconclusive, SARS PLpro yeast-1 inconclusive | SARS PLpro yeast-2 inactive
CCOc1ccc(Nc2oc(-c3cccc(Cl)c3)nc2C#N)cc1	SARS PLpro yeast-1 inconclusive | SARS PLpro yeast-2 inconclusive
COCCOC(=O)C1=C(C)N(c2ccccc2)C(=O)NC1c1cccc([N+](=O)[O-])c1 (centres undefined)	none
O=C(CSc1nc2ccccc2c(=O)n1CCCN1CCOCC1)Nc1ccccc1OC(F)F	MARV entry inh inconclusive, SARS PLpro yeast-1 2.82µM, LASV entry inh inconclusive | SARS PLpro yeast-2 inactive
COc1ccc(CCNC(=O)c2ccc3c(c2)ncn3-c2ccc(C(C)C)cc2)cc1OC	LASV entry inh inconclusive (no result: MARV entry inh, HCV inhibitor, SARS PLpro yeast-1)
COc1ccc(C(=O)NC(=S)NNC(=O)c2cnccn2)cc1OC	MARV entry inh inconclusive, HCV inhibitor inconclusive, SARS PLpro yeast-1 3.98µM, HCMV inh inconclusive | SARS PLpro yeast-2 inconclusive
Cc1cccc2cc(COC(=O)c3cccs3)c(=O)[nH]c12	SARS PLpro yeast-1 3.16µM, HCMV inh -65.4 | SARS PLpro yeast-2 inactive
O=C1[C@H]2[C@H]3[C@H](O)[C@H](O)C/C(=N\OC[C@@H](O)COCc4ccco4)[C@@H]3CC[C@H]2C(=O)N1C[C@@H]1CCCO1	none (no result: FMDV inh, HCV inhibitor, SARS PLpro yeast-1, HCMV inh, LASV entry inh)
